From PubChem BioAssay
CYP2C9 activ = activators of human CYP2C9; P11712; recombinant CYP2C9, luciferin-H conversion, luminescence; active compounds read high; factor 1 = untreated enzyme, 0 = blocked; activation factor at 5 µM; hit rate 1.4% among 96,000; AID 1024;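 active means activation factor of 2 or more for CYP2C9 at a 5 µM dose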
CYP2C19 inhib = blocks human cytochrome P450 2C19; P33261; hit rate 21% among 96,000; CYP2C19 Supersomes, luciferin-H EGE luminescence, 30 min; inhibition, % at 5 µM; AID 778;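 active means CYP2C19 inhibition above a set limit at 5 µM in the primary screen, cut at about 50% in these data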
Target sequence (P33261 whole entry, looked up): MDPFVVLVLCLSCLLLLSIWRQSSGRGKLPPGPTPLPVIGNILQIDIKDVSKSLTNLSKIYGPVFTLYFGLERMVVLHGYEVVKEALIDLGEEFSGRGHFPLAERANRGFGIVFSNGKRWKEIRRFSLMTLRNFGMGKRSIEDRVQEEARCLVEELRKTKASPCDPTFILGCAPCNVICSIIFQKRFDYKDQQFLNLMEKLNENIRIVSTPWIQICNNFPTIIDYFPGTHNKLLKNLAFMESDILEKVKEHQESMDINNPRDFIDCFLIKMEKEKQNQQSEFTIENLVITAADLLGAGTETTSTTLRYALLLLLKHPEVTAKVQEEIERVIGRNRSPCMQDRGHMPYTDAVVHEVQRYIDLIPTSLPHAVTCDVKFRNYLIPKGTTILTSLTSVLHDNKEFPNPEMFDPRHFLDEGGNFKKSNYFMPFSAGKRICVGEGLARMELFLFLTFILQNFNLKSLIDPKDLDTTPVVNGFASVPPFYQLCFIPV
DAT uptake mod = modulates human dopamine transporter uptake under cocaine; Q01959; LLC-PK1 hDAT cells, [14C]-dopamine uptake with cocaine IC80; actives deviate in either direction; B-score at 10 µM; hit rate 1.3% among 110,000;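 active means Z score or B-score, a plate-position-corrected score, falls beyond the plate's 99.7% confidence bounds, in either direction; inactive means both scores lie inside the 99.7% bounds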
CYP2C9 inhib = human CYP2C9 inhibition; hit rate 20% among 96,000; CYP2C9 Supersomes, luciferin-H conversion, luminescence; P11712; inhibition, % at 5 µM;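 active means blocking of liver enzyme CYP2C9 beyond about 50% at 5 µM, limit read from the data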
D1 allo mod = allosterically modulates the human D1 dopamine receptor; B-score at 10 µM; hit rate 5.9% among 58,000; P21728; HEK293 D1, CRE-luciferase, dopamine EC30 potentiation; actives deviate in either direction;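 active means luminescence count or its row- and column-corrected plate score outside the 99.7% band of the plate's sample wells, on either side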
CYP2C19 activ = increases human CYP2C19 enzyme activity | P33261 | activation factor at 5 µM | AID 1025 | recombinant CYP2C19, luciferin-H EGE luminescence; active compounds read high; 0 = fully inhibited enzyme, 1 = untreated enzyme | 96,000 tested, under 10 active;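 active means activation factor of at least 2 at 5 µM in the primary screen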
D1 PAM confirm = confirmation of human D1 dopamine receptor allosteric modulators | hit rate 88% among 2,200 | HEK293 D1 CRE-luciferase, dopamine EC30 potentiation; active compounds read high | shares compounds with D1 allo mod | luminescence at 10 µM;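 active means luminescence in either of two replicates above the same-plate mean plus 3 SD of the low-dose dopamine control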
D1 no dopamine = activates D1 CRE-luciferase signal without dopamine present; luminescence at 10 µM; HEK293 D1 CRE-luciferase, luminescence, no dopamine; active compounds read high; AID 646; hit rate 0.8% among 1,900; shares compounds with D1 allo mod; in the data active means luminescence above about 3900
Isoprot counter = isoproterenol response counter-screen activity for D1 modulators; calls only at 10 µM; hit rate 63% among 2,200; HEK293 D1 CRE-luciferase, isoproterenol EC30 counter-screen; shares compounds with D1 allo mod;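 active means luminescence in either replicate above plate mean of wells with a partly effective reference agonist dose plus 3 SD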;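 further: isoproterenol raises cAMP through native beta-adrenoceptor Gs so signal bypasses D1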
Numbers stand for hits; . = inactive; / = no result shown; + = active, no number. Shown are actives, neighbours in structure and some others; about 28% of the full set was active somewhere.

SMILES	CYP2C9 activ	CYP2C19 inhib	DAT uptake mod	CYP2C9 inhib	D1 allo mod	CYP2C19 activ	D1 PAM confirm	D1 no dopamine	Isoprot counter
O=C(O)CCSCC(=O)Nc1c(C(=O)C2CC2)oc2ccccc12	.	.	.	.	8.3	.	14596	/	+
O=C(Nc1ccc(-n2cnnn2)cc1)C1CCCCC1	.	.	.	.	/	.	/	/	/
CCS(=O)(=O)N1CCCC(C(=O)NCc2cccnc2)C1 (stereo unspecified)	.	.	.	.	.	.	/	/	/
COc1cc2c(cc1OC)CN(C(=O)c1cccs1)CC2	.	.	.	.	5.12	.	8784	.	+
CCOC(=O)N1CCC(NC(=O)c2cccc3c2C(=O)N(c2ccc(OC)cc2)C3)CC1	.	97	.	98	5.2	.	10556	.	+
CN1CCc2nc(SCc3ccc(Cl)cc3)c(C#N)c(-c3cccs3)c2C1	/	/	.	/	/	/	/	/	/
CCOC(=O)C1CCCN(C(=O)c2ccc3c(c2)NC(=O)C(N2CCOCC2)S3)C1 (stereo unspecified)	.	.	.	.	.	.	/	/	/
Nc1nc2n(n1)C(c1cccs1)CC(c1ccccc1)N2 (stereo unspecified)	.	.	.	.	14	.	13800	/	+
COc1ccc(OC)c(C2CC(=O)c3c([nH]c(C(=O)OC(C)C)c3C)C2)c1 (stereo unspecified)	.	.	.	58	2.8	.	9020	.	+
CCN1CCN(C(=O)Cn2c(=O)sc3ccccc32)CC1	.	.	.	.	.	.	/	/	/
CCCCCCC(=O)Cc1cc(OC)c(OC)cc1C=C(C(=O)OCC)C(=O)OCC	/	/	.	/	/	/	/	/	/
COc1ccccc1NC(=O)N1CCN(c2ccccn2)CC1	.	.	.	.	.	.	/	/	/
O=S(=O)(Nc1nc2ccccc2nc1NCC1CCCO1)c1cccs1 (stereo unspecified)	.	.	.	92.1	8.63	.	15576	.	+
CCCCOC(=O)c1cccnc1	/	/	.	/	/	/	/	/	/
CCCCC1(C)NC(=O)N(CC(=O)Nc2ccc(S(=O)(=O)N3CCOCC3)cc2)C1=O (stereo unspecified)	.	.	.	.	.	.	/	/	/
CCCCn1c(=O)nc2n(-c3ccccc3)c3ccccc3cc-2c1=O	.	.	.	.	/	.	/	/	/
CCn1c(=O)cc(OCC(=O)Nc2ccc(Cl)cn2)c2ccccc21	/	/	/	/	.	/	/	/	/
CCc1nc(N)c(C#N)c(-c2ccc(OC)c(OC)c2)c1C	.	.	.	.	6.7	.	11376	.	+
CCNc1nc(NC(C)(C)C)nc(N(CC)n2cnnc2)n1	.	.	.	.	2.72	.	8308	.	.
COc1ccc(-c2nc3nc(C)cc(C)n3n2)cc1	.	.	.	.	.	.	/	/	/
CCn1nc(NC(=O)c2ccco2)c2cc3ccccc3nc21	.	.	.	.	14	.	12332	.	+
COc1ccc(C(c2nnnn2Cc2cccs2)N2CCN(c3ccccc3F)CC2)cc1OC (stereo unspecified)	.	.	.	.	3.07	.	.	.	.
COCCN(CCOC)Cc1cc(=O)oc2cc3c(cc12)CCC3	.	77	.	.	2.4	.	9280	/	+
COc1ccc(-c2ccc(SCC(=O)NCc3ccco3)nn2)cc1OC	.	.	.	.	15	.	17224	/	+
Nc1nc(C2CC2)c(Sc2sc(N)nc2C2CC2)s1	.	62	.	.	10	.	11736	.	+
O=C(O)C1SCCN1S(=O)(=O)c1ccc2ccccc2c1 (stereo unspecified)	/	/	.	/	/	/	/	/	/
COc1cc2c(cc1OC)CN(C(=O)COc1ccc(C)c(C)c1)CC2	.	72.4	.	62.4	13.4	.	21228	.	+
C=CCn1cc(C(=O)NCc2cccnc2)c(=O)c2cc(S(=O)(=O)N(CC)CC)ccc21	.	.	.	89.4	2.82	.	9940	.	+
